Experimental data reported in PubChem BioAssay AID1159580 (chemical genetic matrix, 2015).
Several values for one entry are separate records, joined by “and”; a condition that tells them apart may be missing. Identical values can stand only once. The whole screen tested about 5,500 compounds, of which about 2,000 (36%) were called active. Roughly 18% stayed inconclusive and do not appear here. Cut-off read from the data, not from the text of the source: active = normalized growth mostly below about 0.91 (no sharp cut-off); inconclusive = no clear call, values can overlap the other calls; inactive = mostly above about 0.92. The list shows a part of the results.

Experiment: chemical genetic growth profiling, strain panel (AID 1159580);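 note: tested at 20 µM; growth read once vehicle control cultures reached saturation at 30 °C; 1 = growth at the plate median or of vehicle wells; lower values mean less growth of the strain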
Conditions: S. cerevisiae deletion strains, growth OD

Measured: normalized growth

COc1cc(NS(=O)(=O)c2ccc(N)cc2)nc(OC)n1
inactive: locus YAL021C, strain ccr4, hits give low values 0.976 | locus YAL026C, strain drs2, hits give low values 0.982 | locus YAL030W, strain snc1, hits give low values 0.976 | locus YBL061C, strain skt5, hits give low values 0.97 | locus YBR009C, strain hhf1, hits give low values 0.977 | locus YBR021W, strain FUR4, hits give low values 0.983 | locus YBR023C, strain chs3, hits give low values 0.977 | locus YBR171W, strain sec66, hits give low values 0.968 | locus YBR229C, strain ROT2, hits give low values 0.987 | locus YBR231C, strain swc5, hits give low values 0.971 | locus YBR279W, strain paf1, hits give low values 0.961 | locus YCL011C, strain gbp2, hits give low values 0.986 | locus YCL016C, strain dcc1, hits give low values 0.978 | locus YCL029C, strain bik1, hits give low values 0.978 | locus YCL061C, strain MRC1, hits give low values 0.97 | locus YCL069W, strain vba3, hits give low values 0.985 | locus YCR088W, strain abp1, hits give low values 0.962 | locus YDL005C, strain med2, hits give low values 0.979 | locus YDL035C, strain GPR1, hits give low values 0.976 | locus YDL040C, strain nat1, hits give low values 0.963 | locus YDL074C, strain BRE1, hits give low values 0.995 | locus YDL101C, strain DUN1, hits give low values 0.985 | locus YDL134C, strain PPH21, hits give low values 0.968 | locus YDL185W, strain tfp1, hits give low values 0.982 | locus YDL192W, strain arf1, hits give low values 0.984 | locus YDR001C, strain nth1, hits give low values 0.978 | locus YDR069C, strain doa4, hits give low values 0.957 | locus YDR101C, strain arx1, hits give low values 0.999 | locus YDR137W, strain rgp1, hits give low values 0.984 | locus YDR150W, strain NUM1, hits give low values 0.999 | locus YDR159W, strain sac3, hits give low values 0.933 | locus YDR162C, strain NBP2, hits give low values 0.98 | locus YDR195W, strain ref2 0.942 | locus YDR297W, strain sur2, hits give low values 0.983 | locus YDR318W, strain mcm21, hits give low values 0.989 | locus YDR334W, strain swr1, hits give low values 0.974 | locus YDR335W, strain msn5, hits give low values 0.981 | locus YDR388W, hits give low values 0.977 | locus YDR392W, strain spt3, hits give low values 0.984 | locus YDR502C, strain sam2, hits give low values 0.98 | locus YEL003W, strain gim4, hits give low values 0.991 | locus YEL037C, strain rad23, hits give low values 0.965 | locus YEL061C, strain CIN8 (second series), hits give low values 0.986 | locus YEL061C, strain CIN8, hits give low values 1 | locus YER015W, strain faa2, hits give low values 0.99 | locus YER016W, strain bim1, hits give low values 0.988 | locus YER110C, hits give low values 0.972 | locus YER111C, strain swi4, hits give low values 0.973 | locus YER155C, strain BEM2 (second series), hits give low values 0.95 | locus YER155C, strain BEM2, hits give low values 0.996 | locus YER167W, strain BCK2, hits give low values 0.977 | locus YFR010W, strain ubp6, hits give low values 0.976 | locus YGL078C, strain dbp3, hits give low values 0.985 | locus YGL086W, strain mad1, hits give low values 0.997 | locus YGL167C, strain pmr1, hits give low values 0.976 | locus YGL173C, strain kem1, hits give low values 0.951 | locus YGL227W, strain vid30, hits give low values 0.97 | locus YGL240W, strain doc1, hits give low values 0.97 | locus YGL248W, strain PDE1, hits give low values 1.01 | locus YGL253W, strain hxk2, hits give low values 0.977 | locus YGR078C, strain PAC10, hits give low values 1.01 | locus YGR135W, strain pre9, hits give low values 0.979 | locus YGR229C, strain SMI1, hits give low values 0.982 | locus YGR252W, strain gcn5, hits give low values 1.03 | locus YHR013C, strain ard1, hits give low values 0.988 | locus YHR027C, strain rpn1, hits give low values 0.981 | locus YHR030C, strain SLT2, hits give low values 0.986 and 0.975 | locus YHR079C, strain IRE1 (second series), hits give low values 0.991 | locus YHR079C, strain IRE1, hits give low values 0.978 | locus YHR094C, strain hxt1, hits give low values 0.98 | locus YHR129C, strain ARP1, hits give low values 0.985 | locus YHR142W, strain chs7, hits give low values 0.969 | locus YHR200W, strain rpn10, hits give low values 0.993 | locus YIL066C, strain RNR3, hits give low values 0.982 | locus YIL073C, strain SPO22, hits give low values 0.87 | locus YIL125W, strain kgd1, hits give low values 0.994 | locus YIR030C, strain dcg1, hits give low values 0.997 | locus YJL092W, strain hpr5, hits give low values 0.982 | locus YJL095W, strain BCK1 (second series), hits give low values 0.963 | locus YJL095W, strain BCK1, hits give low values 1.03 and 0.977 | locus YJL115W, strain asf1, hits give low values 0.966 | locus YJL129C, strain trk1, hits give low values 0.969 | locus YJL134W, strain LCB3, hits give low values 0.986 | locus YJL154C, strain vps35, hits give low values 0.965 | locus YJL164C, strain tpk1, hits give low values 1 | locus YJL166W, strain qcr8, hits give low values 0.978 | locus YJL168C, strain set2, hits give low values 0.989 | locus YJL187C, strain SWE1 (second series), hits give low values 0.994 | locus YJL187C, strain SWE1, hits give low values 0.976 | locus YJR043C, strain POL32, hits give low values 0.982
